Experimental findings from the supplement of paper PMC9262897, “Low-cost anti-mycobacterial drug discovery using engineered E. coli” (Nature Communications, 2022) are described below.

Counter-ions that a name gives are not always drawn. ± gives the standard deviation of the averaged measurements.

In one assay the test system is E. coli TESEC Alr+ wild-type control. In words: growth (OD600 after 10 h); higher = more growth (less inhibition). As to conditions: compound 0.1 mM; raw OD600 reference: median of DMSO wells 0.241, cell-free background 0.041. The procedure:
(§1)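 TESEC Mtb Alr E. coli, or the Alr+ wild-type control, in 384-well plates with Prestwick library compounds at 0.1 mM and 1% DMSO, across arabinose induction levels of 1E3 to 1E7 nM. Growth is read as OD600 after 10 h at 37 °C in triplicate biological replicates.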
The molecule `Clc1ccc(C(c2ccccc2Cl)C(Cl)Cl)cc1` (stereo not given) [Mitotane] showed a growth of 0.224 ± 0.0027.

`Cc1nc2ccccn2c(=O)c1CCN1CCC(C(=O)c2ccc(F)cc2)CC1` [Pirenperone] gave a growth of 0.208 ± 0.0042.

`O=c1cc(-c2ccc(O)c(O)c2)oc2cc(O)cc(O)c12` [Luteolin] had a growth of 0.05467 ± 0.00021.

`CC[N+](C)(C)c1cccc(O)c1` [Edrophonium chloride] displayed a growth of 0.258 ± 0.011.

`CCn1cc(C(=O)O)c(=O)c2cc(F)c(N3CCNC(C)C3)c(F)c21` (stereo not given) [Lomefloxacin hydrochloride]: the growth came to 0.04153 ± 0.0004.

The next assay concerns E. coli TESEC Mtb Alr. Described as above. As to conditions: arabinose 1000 nM; compound 0.1 mM; raw OD600 reference: median of DMSO wells 0.294, cell-free background 0.041. The procedure:
as §1
`CCCNC(C)(C)COC(=O)c1ccccc1` [Meprylcaine hydrochloride] registered a growth of 0.298 ± 0.0024.

Molecule `CN1CCC(=C2c3ccccc3CCc3cccnc32)CC1` [Azatadine maleate] had a growth of 0.271 ± 0.0097.

`CNC(=C[N+](=O)[O-])NCCSCc1csc(CN(C)C)n1` [Nizatidine] showed a growth of 0.301 ± 0.018.

`Fc1ccc(C(c2ccc(F)cc2)N2CCN(C/C=C/c3ccccc3)CC2)cc1` [Flunarizine dihydrochloride] yielded a growth of 0.11 ± 0.019.

Regarding `CC(C(=O)O)c1cccc(C(=O)c2ccccc2)c1` (stereo not given) [Ketoprofen], the growth turned out to be 0.249 ± 0.014.

In turn, `C1N2CN3CN1CN(C2)C3` [Methenamine] registered a growth of 0.287 ± 0.0055.

Molecule `Cc1c(N(C)CS(=O)(=O)O)c(=O)n(-c2ccccc2)n1C` [Dipyrone] had a growth of 0.323 ± 0.022.

In turn, `Cc1onc(-c2ccccc2)c1-c1ccc(S(N)(=O)=O)cc1` [Valdecoxib] registered a growth of 0.173 ± 0.0027.

In turn, `O=C(C1CCCCC1)N1CC(=O)N2CCc3ccccc3C2C1` (stereo not given) [Praziquantel] came in with a growth of 0.251 ± 0.0052.

`Clc1ccc(Cn2c(CN3CCCC3)nc3ccccc32)cc1` [Clemizole hydrochloride] returned a growth of 0.0807 ± 0.029.

`O=C(O)c1ccccc1OP(=O)(O)O` [Fosfosal] displayed a growth of 0.292 ± 0.017.

`COc1ccc(C2CNC(=O)C2)cc1OC1CCCC1` (stereo not given) [Rolipram]: the growth came out at 0.275 ± 0.012.

In turn, `CCC1=C(C)CN(C(=O)NCCc2ccc(S(=O)(=O)NC(=O)N[C@H]3CC[C@H](C)CC3)cc2)C1=O` [Glimepiride] returned a growth of 0.299 ± 0.011.

For the molecule `CC(=O)Nc1c(I)c(C(=O)N[C@H]2C(O)O[C@H](CO)[C@@H](O)[C@@H]2O)c(I)c(N(C)C(C)=O)c1I` (stereo not given in full) [Metrizamide], the growth was found to be 0.307 ± 0.014.

The molecule `CN(C(=O)C(Cl)Cl)c1ccc(OC(=O)c2ccco2)cc1` [Diloxanide furoate] yielded a growth of 0.264 ± 0.018.

`Cc1c(Cl)cccc1Nc1ccccc1C(=O)O` [Tolfenamic acid] returned a growth of 0.0448 ± 0.0007.

Molecule `COc1ccc(C(=O)CC(=O)c2ccc(C(C)(C)C)cc2)cc1` [Avobenzone] yielded a growth of 0.188 ± 0.026.

Regarding `NCc1ccccc1CC(=O)N[C@@H]1C(=O)N2C(C(=O)O)=C(CSc3nnnn3CC(=O)O)CS[C@H]12` [Ceforanide], the growth is 0.324 ± 0.0083.

With `CN(C)CCCN1c2ccccc2CCc2ccccc21` [Imipramine hydrochloride], the growth turned out to be 0.242 ± 0.018.

Molecule `COc1ccc(-c2cc(=O)c3c(O)cc(O[C@@H]4O[C@H](CO[C@@H]5O[C@@H](C)[C@H](O)[C@@H](O)[C@H]5O)[C@@H](O)[C@H](O)[C@H]4O)cc3o2)cc1O` [Diosmin] came in with a growth of 0.334 ± 0.01.

`COC(=O)N/N=C/c1c[n+]([O-])c2ccccc2[n+]1[O-]` [Carbadox]: the growth came to 0.23 ± 0.011.

Molecule `N=C(N)NC(=O)c1nc(Cl)c(N)nc1N` [Amiloride hydrochloride dihydrate] came in with a growth of 0.291 ± 0.021.

Regarding `Nc1nc(Cl)nc2c1ncn2[C@H]1C[C@H](O)[C@@H](CO)O1` [Cladribine], the growth worked out at 0.165 ± 0.0084.

On to `CO[C@@]1(NC(=O)C2SC(=C(C(N)=O)C(=O)O)S2)C(=O)N2C(C(=O)O)=C(CSc3nnnn3C)CS[C@@H]21` (stereo not given in full) [Cefotetan], for which the growth was 0.0383 ± 0.0011.

`CC(=O)O[C@H]1C[C@@]2(C)[C@@H](C[C@@H](O)[C@H]3[C@@]4(C)CC[C@@H](O)[C@@H](C)[C@@H]4CC[C@@]32C)/C1=C(\CCC=C(C)C)C(=O)O` [Fusidic acid sodium salt] yielded a growth of 0.0422 ± 0.00097.

The molecule `COc1ccc(CN(CCN(C)C)c2ccccn2)cc1` [Pyrilamine maleate] returned a growth of 0.269 ± 0.018.

`C#C[C@]1(O)CC[C@H]2[C@@H]3CCC4=Cc5oncc5C[C@]4(C)[C@H]3CC[C@@]21C` [Danazol] yielded a growth of 0.168 ± 0.026.

Consider `CCN(CC)C(C)CN1c2ccccc2Sc2ccccc21` (stereo not given) [Ethopropazine hydrochloride], for which the growth turned out to be 0.214 ± 0.0057.

`CCCNC(C)C(=O)Nc1c(C)csc1C(=O)OC` (stereo not given) [Articaine hydrochloride] gave a growth of 0.3163 ± 0.0008.

As to `Cc1ccc(Cl)c(Nc2ccccc2C(=O)O)c1Cl` [Meclofenamic acid sodium salt monohydrate], the growth was determined as 0.0555 ± 0.0013.

`CC(=O)Nc1ccc(OCC(O)CNC(C)C)cc1` (stereo not given) [Practolol] gave a growth of 0.307 ± 0.0096.

Regarding `CN(C)CCOC(=O)COc1ccc(Cl)cc1` [Meclofenoxate hydrochloride], the growth worked out at 0.3 ± 0.018.

`NCCNCCNCCNCCN` [Tetraethylenepentamine pentahydrochloride] displayed a growth of 0.313 ± 0.013.

The molecule `C#C[C@]1(O)CC[C@H]2[C@@H]3CCC4=CC(=O)CC[C@@H]4[C@H]3CC[C@@]21C` [Norethindrone] registered a growth of 0.221 ± 0.017.

The molecule `Nc1c(Br)cc(Br)cc1CN[C@H]1CC[C@H](O)CC1` [Ambroxol hydrochloride] returned a growth of 0.256 ± 0.014.

For `Clc1ccc(C(c2ccccc2Cl)C(Cl)Cl)cc1` (stereo not given) [Mitotane], the growth came to 0.215 ± 0.017.

As for `Cc1nc2ccccn2c(=O)c1CCN1CCC(C(=O)c2ccc(F)cc2)CC1` [Pirenperone], the growth is 0.272 ± 0.0064.

With `O=c1cc(-c2ccc(O)c(O)c2)oc2cc(O)cc(O)c12` [Luteolin], the growth amounted to 0.0562 ± 0.0013.

`CC[N+](C)(C)c1cccc(O)c1` [Edrophonium chloride] yielded a growth of 0.294 ± 0.012.

`CCn1cc(C(=O)O)c(=O)c2cc(F)c(N3CCNC(C)C3)c(F)c21` (stereo not given) [Lomefloxacin hydrochloride] came in with a growth of 0.0411 ± 0.00064.
